A selection: hits, their analogues and other compounds. The true share with any hit is near 12%.
G9a inh = G9a (human) methyltransferase inhibition; Q96KQ7; G9a H3K9 monomethylation, AlphaScreen, 2 h; Potency, µM (series often up to 102 µM), for inactives: top-dose activity, negative = inhibition, hits mostly inhibitors; 350,000 tested, 8.8% active; AID 504332; also: % is scaled to controls: 0 for no effect and ±100 for the full control effect; nearly all actives have a fitted effect of over 75% in size
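Signal arises when biotinylated H3K9 peptide, once monomethylated, bridges streptavidin donor and antibody-captured acceptor beads. Enzyme at 20 nM was preincubated 15 min with test compounds; peptide 500 nM and SAM 20 uM then reacted for 2 h.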
JMJD2A Tudor = inhibitors of human JMJD2A Tudor domain. O75164. Potency, µM (highest dose often 114 µM), for inactives: top-dose activity change, negative = inhibition, hits mostly inhibitors. 390,000 tested, 4.4% active. AlphaScreen JMJD2A-Tudor / H3K4me3 peptide binding. AID 504339; also: % is scaled to controls: 0 for no effect and ±100 for the full control effect; nearly all actives have a fitted effect of over 50% in size
PLK1 PBD inh = blocks phosphopeptide binding to human PLK1 polo-box domain | Plk1 PBD binding of FITC phosphopeptide, fluorescence polarization | AID 720504 | P53350 | Potency, µM, without a hit: max response, negative = inhibition, usual class: inhibitors | 360,000 tested, 2.8% active; also: series mostly up to about 57 µM; % is scaled to controls: 0 for no effect and ±100 for the full control effect; nearly all actives have a fitted effect of over 65% in size
Target sequence (P53350 whole entry, looked up, the tested form may be a part): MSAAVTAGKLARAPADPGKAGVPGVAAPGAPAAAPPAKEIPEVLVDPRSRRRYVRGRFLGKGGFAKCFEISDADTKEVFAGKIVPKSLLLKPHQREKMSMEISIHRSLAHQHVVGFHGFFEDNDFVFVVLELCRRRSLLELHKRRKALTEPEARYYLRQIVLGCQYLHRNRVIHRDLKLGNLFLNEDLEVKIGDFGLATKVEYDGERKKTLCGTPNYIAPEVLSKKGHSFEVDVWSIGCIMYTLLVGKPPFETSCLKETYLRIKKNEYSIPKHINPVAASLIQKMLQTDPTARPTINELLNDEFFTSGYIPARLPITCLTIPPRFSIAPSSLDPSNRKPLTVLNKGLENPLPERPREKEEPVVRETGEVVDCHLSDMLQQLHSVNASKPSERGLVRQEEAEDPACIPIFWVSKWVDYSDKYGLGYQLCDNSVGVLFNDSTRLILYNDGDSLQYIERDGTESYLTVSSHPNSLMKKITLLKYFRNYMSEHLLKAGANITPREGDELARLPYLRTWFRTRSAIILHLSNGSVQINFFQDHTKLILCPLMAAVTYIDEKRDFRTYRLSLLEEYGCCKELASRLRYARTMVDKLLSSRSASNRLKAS
HP1b chromo inh = HP1-beta chromodomain-methylated histone interaction inhibition; P83916; AlphaScreen HP1-beta / biotin-H3K9me3 peptide binding; Potency, µM (doses to about 114 µM), without a hit: at the highest dose activity change, negative = inhibition, usual class: inhibitors; 390,000 tested, 0.56% active; AID 540317; also: nearly all actives have a fitted effect of over 70% in size
Target sequence (P83916 whole entry, looked up): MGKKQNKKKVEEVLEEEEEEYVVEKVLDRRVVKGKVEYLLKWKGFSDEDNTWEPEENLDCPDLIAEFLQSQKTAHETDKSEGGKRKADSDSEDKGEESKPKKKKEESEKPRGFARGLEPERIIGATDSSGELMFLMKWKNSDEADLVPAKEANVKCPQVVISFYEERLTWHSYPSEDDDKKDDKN
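HP1-beta protein (50 nM final) preincubated 30 min at room temperature with biotinylated H3(1-18)K9me3 peptide (50 nM) in PBS pH 7.4, 0.01% Tween-20, then compound added for 30 min. AlphaScreen streptavidin donor/nickel chelate acceptor beads (10 ug/mL final), 30 min dark, luminescence read.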
BAZ2B block = blocks human BAZ2B | AlphaScreen BAZ2B-H3K14Ac peptide displacement | Potency, µM (highest dose often 114 µM), for inactives: at the highest dose activity change, negative = inhibition, usual class: inhibitors | Q9UIF8 | AID 504333 | 360,000 tested, 4.4% active; also: % is scaled to controls: 0 for no effect and ±100 for the full control effect; nearly all actives have a fitted effect of over 60% in size
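In this displacement format the biotinylated H3(5-23) peptide acetylated at Lys14 serves as ligand at 50 nM, with BAZ2B at 50 nM in PBS pH 7.4 containing 0.01% Tween-20. Donor and acceptor beads are 10 ug/mL final.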
Sfp inh = blocks B. subtilis Sfp PPTase activity | Q9F4F7 | Potency, µM, for inactives: largest response in the series, negative = inhibition, actives largely listed as inhibitors | Biochemical Sfp PPTase activity, qHTS | 310,000 tested, 3.5% active | AID 1490;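 also: the enzyme is Sfp with the accession as filed and its product quenches rhodamine fluorescence; 0% = enzyme reaction without inhibitor and -100% = no enzyme wells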
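After 15 min at room temperature with compound, 15 nM Sfp received 5 uM rhodamine-CoA plus 12.5 uM BHQ-2-ybbR (50 mM Hepes pH 7.6, 10 mM MgCl2). Rate came from the fluorescence difference over 30 min, ex 525/em 598 nm.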
Active calls of the source: *; ? = inconclusive; nt = not tested or not shown; [ ] = dose if it differs, or a comment. Calls follow the shape of the dose curve; as a rule, active = well fitted curve in the direction sought with a large enough effect; inconclusive = small, poorly fitted or top-dose-only effect, or another doubt; inactive = no such curve, though single readings can be large; an effect the other way counts as inactive or inconclusive. Potency is read from the fitted curve at half-maximal effect.

SMILES	G9a inh	JMJD2A Tudor	PLK1 PBD inh	HP1b chromo inh	BAZ2B block	Sfp inh
O=C(NC1CCCCC1)c1c2c(nc3ccccc13)CCC2	?	-24.1%	-12.7%	25.4%	50.1µM*	-7.7%
O=C(Nc1ccc(N2CCOCC2)cc1)c1cc2c(s1)CCCC2	39.8µM*	?	-6.7%	-0.2%	39.8µM*	4.6%
NC(=O)CSc1nnc(-c2ccccc2F)n1C1CC1	7.3%	4.5%	0.8%	15.4%	1.3%	15.8%
CC1(C)CC[C@]2(C(=O)O)C(O)C[C@@]3(C)C(=CCC4[C@@]5(C)CCC(O)C(C)(C)C5CC[C@@]43C)C2C1 (stereo not given in full)	nt	nt	nt	nt	nt	-4.3%
COc1ccc(N2CCN(c3nc(Nc4ccc(C)c(F)c4)nc(N4CCCC4)n3)CC2)cc1	7.08µM*	?	-11.0%	?	7.94µM*	19.2%
Cc1nc2ccccc2nc1SCC(=O)c1ccccc1	?	6.3%	-10.0%	13.5%	30.8%	44.7µM*
CC(=O)c1ccc(NC(=O)c2ccc3c(c2)N(Cc2cccc(Cl)c2)C(=O)c2ccccc2S3(=O)=O)cc1	-3.6%[59 µM]	-12.6%	nt	35.8%	-18.1%	nt
COc1ccc(CNC(=O)Nc2cccs2)cc1OC	12.6µM*	-24.8%	?	-13.8%	-29.4%	25.1µM*
CC(C)(C)C1CCc2onc(C(=O)Nc3sc4c(c3C(N)=O)CCCC4)c2C1 (stereo not given)	3.16µM*	-24.6%	nt	?	-0.4%	nt
CN(CCO)c1cc(Sc2nc3ccccc3s2)c2nonc2c1[N+](=O)[O-]	?	22.4µM*	1.89µM*	?	-29.9%[57.1 µM]	25.1µM*
CC1(C)CC(Cc2ccccc2C(F)(F)F)N(C(=O)OC(C)(C)C)C1 (stereo not given)	nt	nt	-2.4%	nt	nt	nt
Brc1c(OCCOCCn2cncn2)ccc2ccccc12	7.5%[59 µM]	-16.8%[11.4 µM]	16.8µM*	-4.3%	-1.3%	6.0%
CCC(C)c1ccc(OCC(=O)Nc2cccc(-c3nc4ncccc4o3)c2)cc1 (stereo not given)	6.4%[59 µM]	-24.7%	nt	42.2%	-13.6%	nt
COc1ccc(CCNC(=O)c2ccc3c(c2)N(Cc2ccccc2F)C(=O)c2ccccc2S3(=O)=O)cc1OC	7.94µM*	-18.9%	nt	25.5%	-12.8%	nt
COc1ccccc1NC(=O)C1=C(C)Nc2nc(SCc3ccccc3C)nn2C1CC(C)C (stereo not given)	-29.1%[59 µM]	-17.5%	nt	7.2%	-1.5%	nt
O=C(O)COc1ccccc1/C=C1\SC(=S)N(NC(=O)c2ccccc2O)C1=O	36.9%[2.33 µM]	3.16µM*	-24.2%	-1.9%	14.1µM*	nt
COc1cccc(CNCc2ccccc2Br)c1OC	16.1%[0.501 µM]	1.58µM*	0.0%	?	?	13.3%
CCN(CC)S(=O)(=O)c1cc(NC(=O)C2=COCCO2)ccc1Cl	50.1µM*	-26.0%	-5.7%	-5.8%	-2.3%	nt
COC(=O)CC1C(C)(C)C(OC(C)=O)C2[C@H](OC(C)=O)[C@]34O[C@]2(O)[C@]1(C)C3CC[C@]1(C)C4=CC(=O)OC1c1ccoc1 (stereo not given in full)	-40.7%[2.33 µM]	nt	nt	nt	nt	8.4%
CCOC(=O)N1CCC(NC(=O)C2CCN(C(=O)N3CCOc4ccccc43)CC2)CC1	0.4%[12.7 µM]	100µM*	?	2.5%	30.3%	-6.0%
Cn1nc(C(=O)OCC(=O)c2ccc(Cl)cc2)c2ccccc2c1=O	nt	-18.8%	2.3%	6.5%	nt	nt
Cc1ccoc1C(=O)NCc1occc1C(=O)O	44.7µM*	?	-15.9%	-2.9%	?	9.6%
Cc1[nH]n(-c2ccccc2)c(=O)c1N=Nc1ccc2c(c1)OCCO2	7.08µM*	22.4µM*	0.0%	?	6.31µM*	-2.1%
Cc1cc(C)nc(SCc2cc(=O)c(OC(=O)c3ccc(Cl)c([N+](=O)[O-])c3)co2)n1	?	-32.1%	?	10.2%	?	9.7%
COc1ccc(C(=O)NCCn2cc(SCc3c(F)cccc3Cl)c3ccccc32)cc1	5.3%[59 µM]	-17.9%	nt	13.4%	-13.7%	nt
SMILES	G9a inh	JMJD2A Tudor	PLK1 PBD inh	HP1b chromo inh	BAZ2B block	Sfp inh
CCN1CCN(C(=S)NCc2ccc(C)cc2)CC1	17.7%[59 µM]	-8.2%	-1.4%	16.6%	5.9%	8.6%
N#CC1=C(O)C(c2ccccc2)n2c1nc(=O)c1ccccc12 (stereo not given)	25.1µM*	-20.3%	-5.5%	30.0%	?	-2.4%
Cn1c(N)nc2nc[nH]c2c1=S	nt	39.8µM*	-6.4%	46.0%	nt	nt
CN(c1ccccc1C(=O)NCc1ccccc1Cl)S(=O)(=O)c1ccccc1	1.5%[0.501 µM]	-18.4%	6.9%	27.0%	-19.5%	13.6%
O=C(c1ccco1)N1CCN(Cc2cccc3ccccc23)CC1	14.1µM*	22.4µM*	-11.1%	22.4µM*	20µM*	?
Cc1ccsc1CCN1C(=O)N(c2ccccc2)C(=O)C1CC(=O)Nc1ccc(Cl)cc1 (stereo not given)	-34.9%[59 µM]	-17.2%	nt	27.1%	-13.2%	nt
COC(=O)/C(=C\c1ccc([N+](=O)[O-])o1)NC(=O)c1ccccc1	-37.4%[59 µM]	-0.3%	-3.8%	21.2%	-4.3%	9.7%
Cc1ccn(CC(=O)N/N=C/c2cc([N+](=O)[O-])ccc2O)n1	20.0%[59 µM]	22.4µM*	7.3%	31.5%	35.5µM*	6.4%
CCn1c(C)c(C(C)=O)c(N2CCN(c3ccccc3)CC2)nc1=S	-38.8%[59 µM]	-4.1%	-13.0%	27.7%	-25.3%	56.2µM*
O=C(CN1C(=O)COc2ccc(S(=O)(=O)N3CCCC3)cc21)N1CCN(c2ccc(Cl)cc2)CC1	26.2%[59 µM]	-22.2%	nt	52.5%	15.3%	nt
CCOC(=O)c1c(S(=O)(=O)NC2CCN(C(=O)OCC)CC2)c(C)n(C)c1C	nt	-9.5%	-9.1%	13.1%[57 µM]	-7.4%	10.8%
CC(C)=NNc1nc(-c2ccccc2)cs1	?	-33.1%	-16.4%	0.6%	-32.2%	79.4µM*
OCCOCCn1c(-c2ccccc2)nc(=S)c2c1CCCC2	50.1µM*	-10.3%	-37.1%	20.2%	5.7%	?
O=C1N=C(N2CCCCC2)S/C1=C\c1ccc(Cl)cc1	-11.1%	-12.5%	-6.8%	23.7%	2.5%	10.4%
CCN1C(=O)[C@H]2[C@H]3CN=C(SCc4ccc(C#N)cc4)N3[C@@](Cc3ccccc3)(C(=O)OC)[C@H]2C1=O	nt	-35.5%	-12.3%	34.1%	nt	nt
Cc1sc2ncnc(SCC(=O)NC(C)(C)C)c2c1C	-13.4%	-26.4%	-18.2%	40.6%	-3.3%	1.8%
CN(C)[C@@H]1C(=O)C(C(=O)NCN2CCCC2)=C(O)[C@@]2(O)C(=O)C3=C(O)c4c(O)cccc4[C@@](C)(O)C3CC12 (stereo not given in full)	3.16µM*	nt	nt	nt	1.26µM*	50.1µM*
Cc1cc(NC(=O)Cc2cc(F)cc(F)c2)no1	29.4%[0.501 µM]	-2.9%	-4.6%	29.5%	?	2.7%
COc1ccccc1NC(=O)COC(=O)C1CCCC1	nt	-0.6%	-16.2%	29.5%	nt	nt
CCN1C(=O)C(NC(C)=O)c2cc(OC)ccc21 (stereo not given)	50.1µM*	2.5%	-0.8%	47.8%	2.2%	-17.4%
Cc1csc(NC(=O)c2nc3nc(C)cc(C)n3n2)n1	?	79.4µM*	-0.9%	4.3%	?	-16.3%
COc1ccc2c(c1)CC/C2=N\NC(=O)c1ccccc1	11.6%[59 µM]	5.6%	3.3%	28.9%	10.6%	-10.1%
CCOc1ccc(C(=O)Nc2ccc(CN3CCOCC3)cc2)cc1Br	-10.3%[59 µM]	?	29.9µM*	-12.9%	-35.6%	3.0%
